The full data set covers some 8,800 targets. This sample favours those with a hit. About 0.5% of all pairs of compound and target were hits. Values without a mark were called inactive.

Data on 15 targets can be found in the supplement of paper PMC10849652.

Holding throughout (test): log2 fold change, soluble protein after heating vs DMSO (PISA); higher = thermal stabilisation; K562 lysate, 10 uM; active = over 0.2 and 3.5 SD of the protein, either way, in both replicates (recomputed)
Compound in one experiment: CN1CC[C@H](c2c(O)cc(O)c3c(=O)cc(-c4ccccc4Cl)oc23)[C@H](O)C1 [alvocidib]
The procedure, abridged: (§1)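 Dounce homogenisation of K562 pellets in PBS pH 7.4 with 1 mM MgCl2 produced a crude extract, used at 1 mg/mL protein. Exposure to 10 μM compound lasted 30 min, and aliquots were then heated for 3 min across 48°C-58°C, pooled and brought to 0.5% NP-40 at 4°C. The supernatant after 21,000xg for 90 min was quantified by TMTpro 16plex LC-MS/MS with channel sums equalised. Duplicate values are given as log-two fold change in thermal stability relative to solvent controls.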

Compound in another experiment: CN1CCc2c(c3ccccc3n2Cc2ccc(C(=O)NO)cc2)C1 [Tubastatin A]
Put shortly: as §1

Compound in experiment [1]: CNC(=O)C1=CC=CC=C1NC2=NC(=NC=C2Cl)NC3=C(C=C(C=C3)N4CCOCC4)OC
The procedure, abridged:
as §1

Compound in a further experiment: CNC(=O)c1ccc(Nc2ncc(C(F)(F)F)c(NCc3nccnc3N(C)S(C)(=O)=O)n2)cc1 [defactinib]
Put shortly:
as §1

Compound in experiment [2]: CNc1nc(-c2ccc3c(N)n[nH]c3c2)cc(N2C[C@@H](C(=O)NC3CCCCC3)CC[C@H]2C)n1
Put shortly:
as §1

Compound in another experiment: COC(=O)N[C@@H](C)CNc1nccc(-c2cn(C(C)C)nc2-c2cc(Cl)cc(NS(C)(=O)=O)c2F)n1 [encorafenib]
The procedure, abridged: as §1

Compound in experiment [3]: COC(=O)[C@H](CCSC)NC(=O)C1=C(C=C(C=C1)NC[C@H](CS)N)C2=CC=CC=C2
Put shortly:
as §1

Compound in a further experiment: COc1cc(Nc2ncc3c(n2)-c2ccc(Cl)cc2C(c2c(F)cccc2OC)=NC3)ccc1C(=O)O [alisertib]
Put shortly: as §1

Compound in experiment [4]: COc1cc2nc(-c3cc(F)ccc3O)nc(N[C@@H]3CNC[C@H]3C(C)(C)O)c2cc1OC
The procedure, abridged: as §1

Compound in the next experiment: COc1cc2ncnc(Nc3ccc(F)c(Cl)c3)c2cc1OCCCN1CCOCC1 [gefitinib]
The procedure, abridged:
as §1

UniProt Q9BTT0, sequence (Q9BTT0 whole entry, looked up): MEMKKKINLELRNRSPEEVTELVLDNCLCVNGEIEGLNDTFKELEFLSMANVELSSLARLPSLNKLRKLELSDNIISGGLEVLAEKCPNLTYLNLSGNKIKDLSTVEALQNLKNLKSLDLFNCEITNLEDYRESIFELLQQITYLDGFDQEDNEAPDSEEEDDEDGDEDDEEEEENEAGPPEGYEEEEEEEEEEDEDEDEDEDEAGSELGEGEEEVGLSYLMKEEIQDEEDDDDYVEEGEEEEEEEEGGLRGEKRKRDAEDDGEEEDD
UniProt Q8N2K0, sequence (Q8N2K0 whole entry, looked up): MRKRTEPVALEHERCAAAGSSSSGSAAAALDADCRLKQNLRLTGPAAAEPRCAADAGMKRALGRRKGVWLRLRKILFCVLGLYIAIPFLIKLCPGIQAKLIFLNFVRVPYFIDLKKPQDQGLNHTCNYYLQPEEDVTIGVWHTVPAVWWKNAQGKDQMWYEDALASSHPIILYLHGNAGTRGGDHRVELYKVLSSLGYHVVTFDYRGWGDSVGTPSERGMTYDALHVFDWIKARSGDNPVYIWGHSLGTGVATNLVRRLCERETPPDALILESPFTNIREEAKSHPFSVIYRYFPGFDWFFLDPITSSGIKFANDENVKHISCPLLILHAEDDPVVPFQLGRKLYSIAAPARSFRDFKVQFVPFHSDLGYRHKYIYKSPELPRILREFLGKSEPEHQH
UniProt P07355, sequence (P07355 whole entry, looked up): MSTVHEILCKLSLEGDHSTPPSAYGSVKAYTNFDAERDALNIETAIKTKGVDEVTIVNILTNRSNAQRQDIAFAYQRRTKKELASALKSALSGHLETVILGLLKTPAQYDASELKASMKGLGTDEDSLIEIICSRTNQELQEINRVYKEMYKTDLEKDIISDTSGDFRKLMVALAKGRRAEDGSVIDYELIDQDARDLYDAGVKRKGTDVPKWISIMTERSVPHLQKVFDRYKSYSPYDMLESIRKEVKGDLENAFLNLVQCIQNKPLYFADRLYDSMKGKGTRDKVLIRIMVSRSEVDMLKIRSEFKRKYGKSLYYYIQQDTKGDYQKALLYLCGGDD
UniProt P05091, sequence (P05091 whole entry, looked up): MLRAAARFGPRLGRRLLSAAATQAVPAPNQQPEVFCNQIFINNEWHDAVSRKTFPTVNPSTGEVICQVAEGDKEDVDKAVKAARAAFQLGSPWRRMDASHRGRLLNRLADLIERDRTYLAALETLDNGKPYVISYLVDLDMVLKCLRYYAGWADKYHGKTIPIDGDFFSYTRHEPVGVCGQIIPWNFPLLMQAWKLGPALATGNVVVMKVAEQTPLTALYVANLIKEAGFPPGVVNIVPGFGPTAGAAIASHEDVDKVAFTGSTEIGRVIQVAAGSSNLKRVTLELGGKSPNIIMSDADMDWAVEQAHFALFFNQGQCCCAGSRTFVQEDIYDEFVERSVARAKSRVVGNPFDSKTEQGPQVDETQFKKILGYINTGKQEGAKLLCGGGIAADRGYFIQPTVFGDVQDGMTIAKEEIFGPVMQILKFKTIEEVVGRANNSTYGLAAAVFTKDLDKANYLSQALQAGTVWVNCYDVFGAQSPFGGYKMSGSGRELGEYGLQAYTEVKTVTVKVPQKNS
UniProt Q6NXT1, sequence (Q6NXT1 whole entry, looked up): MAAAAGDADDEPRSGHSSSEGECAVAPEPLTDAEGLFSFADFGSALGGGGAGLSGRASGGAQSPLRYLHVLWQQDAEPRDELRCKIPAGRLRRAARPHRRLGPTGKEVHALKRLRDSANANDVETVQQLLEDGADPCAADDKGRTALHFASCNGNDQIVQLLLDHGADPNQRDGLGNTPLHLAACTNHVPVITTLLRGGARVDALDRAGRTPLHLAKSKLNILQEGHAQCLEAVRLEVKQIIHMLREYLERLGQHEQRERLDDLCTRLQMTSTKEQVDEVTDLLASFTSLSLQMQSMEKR
UniProt Q9UKA4, sequence (Q9UKA4 whole entry, looked up): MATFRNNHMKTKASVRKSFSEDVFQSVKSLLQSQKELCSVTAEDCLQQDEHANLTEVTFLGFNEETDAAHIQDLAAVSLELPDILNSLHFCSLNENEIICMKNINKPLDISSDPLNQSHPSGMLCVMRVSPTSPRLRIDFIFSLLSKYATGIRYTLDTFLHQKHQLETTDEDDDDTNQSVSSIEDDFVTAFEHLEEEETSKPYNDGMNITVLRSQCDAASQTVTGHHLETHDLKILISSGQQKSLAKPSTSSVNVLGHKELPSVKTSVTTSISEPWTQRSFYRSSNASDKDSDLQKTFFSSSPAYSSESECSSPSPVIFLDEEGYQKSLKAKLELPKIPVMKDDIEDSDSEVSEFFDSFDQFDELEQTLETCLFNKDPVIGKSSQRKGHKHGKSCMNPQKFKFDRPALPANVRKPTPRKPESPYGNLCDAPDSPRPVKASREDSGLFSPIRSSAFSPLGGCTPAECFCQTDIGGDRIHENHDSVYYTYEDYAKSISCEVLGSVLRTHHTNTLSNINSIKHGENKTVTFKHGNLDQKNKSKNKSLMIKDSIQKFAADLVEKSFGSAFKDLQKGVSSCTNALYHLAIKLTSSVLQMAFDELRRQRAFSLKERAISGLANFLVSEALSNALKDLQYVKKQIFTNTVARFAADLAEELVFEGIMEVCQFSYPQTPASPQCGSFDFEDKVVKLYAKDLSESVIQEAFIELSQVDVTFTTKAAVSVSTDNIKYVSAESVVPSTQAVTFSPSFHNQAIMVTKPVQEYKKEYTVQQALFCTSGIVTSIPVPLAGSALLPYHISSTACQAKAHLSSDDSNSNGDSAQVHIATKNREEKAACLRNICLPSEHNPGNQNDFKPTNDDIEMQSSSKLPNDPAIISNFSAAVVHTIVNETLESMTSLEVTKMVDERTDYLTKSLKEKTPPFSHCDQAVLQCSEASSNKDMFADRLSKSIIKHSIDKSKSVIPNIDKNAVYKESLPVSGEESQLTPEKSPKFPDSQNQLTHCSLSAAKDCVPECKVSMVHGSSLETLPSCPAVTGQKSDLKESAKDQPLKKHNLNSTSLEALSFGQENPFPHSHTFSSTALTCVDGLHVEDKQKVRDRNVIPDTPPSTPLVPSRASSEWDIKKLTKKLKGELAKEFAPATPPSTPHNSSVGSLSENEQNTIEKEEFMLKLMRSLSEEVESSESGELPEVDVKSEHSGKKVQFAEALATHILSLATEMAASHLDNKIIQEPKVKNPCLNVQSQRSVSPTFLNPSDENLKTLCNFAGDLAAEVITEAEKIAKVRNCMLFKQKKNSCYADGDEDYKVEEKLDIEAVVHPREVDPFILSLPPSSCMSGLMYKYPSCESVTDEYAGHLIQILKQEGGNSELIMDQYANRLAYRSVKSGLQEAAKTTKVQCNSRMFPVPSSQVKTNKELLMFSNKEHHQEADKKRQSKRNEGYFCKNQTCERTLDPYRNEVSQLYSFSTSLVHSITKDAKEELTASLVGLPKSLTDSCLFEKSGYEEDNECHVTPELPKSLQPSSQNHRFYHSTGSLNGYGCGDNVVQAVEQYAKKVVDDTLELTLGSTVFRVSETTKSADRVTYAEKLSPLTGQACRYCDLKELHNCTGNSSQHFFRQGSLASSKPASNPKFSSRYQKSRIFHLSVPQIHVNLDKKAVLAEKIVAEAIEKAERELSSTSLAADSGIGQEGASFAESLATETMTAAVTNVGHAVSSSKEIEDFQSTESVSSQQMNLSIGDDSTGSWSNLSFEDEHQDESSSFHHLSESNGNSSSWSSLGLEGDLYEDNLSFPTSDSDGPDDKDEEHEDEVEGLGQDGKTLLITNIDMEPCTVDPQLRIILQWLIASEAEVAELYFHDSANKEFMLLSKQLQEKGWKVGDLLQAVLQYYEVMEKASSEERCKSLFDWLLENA
UniProt Q6NXE6, sequence (Q6NXE6 whole entry, looked up): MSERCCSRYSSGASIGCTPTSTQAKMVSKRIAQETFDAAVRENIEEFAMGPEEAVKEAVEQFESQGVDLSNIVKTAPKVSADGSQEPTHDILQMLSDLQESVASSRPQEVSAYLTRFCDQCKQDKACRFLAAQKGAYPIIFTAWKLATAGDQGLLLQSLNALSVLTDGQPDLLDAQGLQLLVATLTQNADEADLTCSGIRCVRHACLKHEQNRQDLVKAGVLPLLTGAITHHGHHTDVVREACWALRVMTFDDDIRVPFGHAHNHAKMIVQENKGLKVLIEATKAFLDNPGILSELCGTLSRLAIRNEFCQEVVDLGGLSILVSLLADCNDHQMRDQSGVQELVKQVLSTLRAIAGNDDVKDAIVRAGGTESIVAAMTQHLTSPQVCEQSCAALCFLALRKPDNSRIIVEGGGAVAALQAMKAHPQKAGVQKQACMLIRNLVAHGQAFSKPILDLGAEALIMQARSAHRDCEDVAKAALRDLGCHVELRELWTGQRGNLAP
UniProt Q6P1M9, sequence (Q6P1M9 whole entry, looked up): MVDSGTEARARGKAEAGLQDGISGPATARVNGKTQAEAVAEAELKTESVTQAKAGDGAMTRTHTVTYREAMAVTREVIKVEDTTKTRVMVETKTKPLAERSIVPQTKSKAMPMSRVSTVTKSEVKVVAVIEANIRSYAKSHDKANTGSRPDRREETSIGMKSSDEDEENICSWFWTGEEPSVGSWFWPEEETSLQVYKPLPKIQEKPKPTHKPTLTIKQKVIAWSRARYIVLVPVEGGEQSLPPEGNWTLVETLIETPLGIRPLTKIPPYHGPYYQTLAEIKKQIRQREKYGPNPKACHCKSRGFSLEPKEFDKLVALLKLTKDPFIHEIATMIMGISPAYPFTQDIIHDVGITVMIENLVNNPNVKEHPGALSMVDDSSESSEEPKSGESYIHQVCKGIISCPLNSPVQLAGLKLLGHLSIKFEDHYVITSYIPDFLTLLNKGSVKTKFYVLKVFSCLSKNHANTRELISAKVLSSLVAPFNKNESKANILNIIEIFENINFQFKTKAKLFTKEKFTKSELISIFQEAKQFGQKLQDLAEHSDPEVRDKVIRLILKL

Consider AK2 (UniProt P54819), for which the log2 fold change was -0.003 in the experiment with alvocidib; 0.05 with Tubastatin A; -0.019 in [1]; 0.016 with defactinib; 0.033 in experiment [2]; -0.025 in the experiment with encorafenib. In addition, the log2 fold change was -0.018 in [3], 0.008 in the experiment with alisertib, -0.025 in [4] and 0.019 with gefitinib.

With ARMCX5 (UniProt Q6P1M9), the log2 fold change in the experiment with alvocidib was 0.029; with Tubastatin A it was -0.105; in experiment [1] it was 0.067; in the experiment with defactinib it was 0.014; in experiment [2], -0.012; in the experiment with encorafenib, 0.045. The log2 fold change in [3] is 0.023; in the experiment with alisertib, -0.003; in experiment [4] it was 0.035; with gefitinib, 0.035.

In the case of ALDH5A1 isoform 2 (UniProt P51649), the log2 fold change in the experiment with alvocidib is 0.063; in the experiment with Tubastatin A, 0.048; in [1] it was 0.007; with defactinib, 0.016; in experiment [2] it was -0.02; with encorafenib, -0.028. Also, the log2 fold change in experiment [3] was 0.077; in the experiment with alisertib, 0.001; in experiment [4], 0.006; with gefitinib, -0.042.

ACOX1 isoform 2 (UniProt Q15067): the log2 fold change with alvocidib was -0.049; with Tubastatin A it was 0.041; in [1] it was 0.012; with defactinib it was 0.012; in experiment [2], 0.017; with encorafenib it was -0.015. Further, the log2 fold change is -0.255 (active) in experiment [3], 0 in the experiment with alisertib, 0.01 in [4] and 0.018 in the experiment with gefitinib.

Turning to ALDH2 (UniProt P05091), the log2 fold change was 0.059 with alvocidib; -0.006 in the experiment with Tubastatin A; 0.437 (active) in experiment [1]; -0.03 in the experiment with defactinib; -0.051 in [2]; 0.006 with encorafenib. Further, the log2 fold change was -0.03 in [3], 0.037 in the experiment with alisertib, -0.016 in [4] and 0.014 with gefitinib.

ABHD12 isoform 2 (UniProt Q8N2K0): the log2 fold change is 0.02 with alvocidib; 0.001 with Tubastatin A; 0.039 in experiment [1]; -0.004 with defactinib; 0.003 in experiment [2]; 0.046 in the experiment with encorafenib. The log2 fold change in experiment [3] is -0.018; with alisertib it was -0.031; in experiment [4], -0.03; in the experiment with gefitinib it was -0.045.

On to AKAP11 (UniProt Q9UKA4), for which the log2 fold change was 0.032 with alvocidib; 0.026 in the experiment with Tubastatin A; 0.001 in [1]; 0.093 with defactinib; -0.01 in experiment [2]; -0.03 in the experiment with encorafenib. For the same target, the log2 fold change was 0.144 in [3], -0.022 with alisertib, -0.119 in [4] and -0.114 with gefitinib.

In the case of ANP32A (UniProt P39687), the log2 fold change with alvocidib is -0.039; with Tubastatin A, 0.027; in [1] it was -0.006; in the experiment with defactinib it was 0.016; in [2], -0.056; with encorafenib it was -0.024. The log2 fold change was -0.048 in experiment [3], 0.018 in the experiment with alisertib, -0.014 in experiment [4] and -0.007 with gefitinib.

On to ANXA2 isoform 2 (UniProt P07355), for which the log2 fold change was 0.012 with alvocidib; 0.013 with Tubastatin A; -0.012 in experiment [1]; -0.011 with defactinib; -0.026 in [2]; -0.03 with encorafenib. Also, the log2 fold change was -0.007 in [3], 0.002 with alisertib, 0.003 in [4] and -0.009 with gefitinib.

Take AGTPBP1 (UniProt Q9UPW5): the log2 fold change in the experiment with alvocidib is 0.034; in the experiment with Tubastatin A it was 0.046; in experiment [1], 0.024; in the experiment with defactinib, -0.058; in [2] it was -0.001; with encorafenib, -0.014. Besides, the log2 fold change is -0.031 in experiment [3], 0.097 with alisertib, -0.039 in experiment [4] and -0.004 with gefitinib.

With AIMP1 isoform 2 (UniProt Q12904), the log2 fold change with alvocidib was 0.056; with Tubastatin A, -0.118; in [1] it was 0.01; with defactinib, 0.018; in experiment [2] it was 0.028; with encorafenib, -0.005. Also, the log2 fold change in experiment [3] was 0.11; with alisertib it was 0.004; in [4], -0.009; with gefitinib, -0.029.

With ANKRD54 (UniProt Q6NXT1), the log2 fold change with alvocidib was -0.019; with Tubastatin A, -0.095; in experiment [1], 0.121; with defactinib, 0.022; in experiment [2], 0.042; in the experiment with encorafenib, 0.082. For the same target, the log2 fold change in experiment [3] was -0.147; in the experiment with alisertib it was 0.006; in experiment [4], -0.011; with gefitinib, 0.002.

In the case of ABCD3 (UniProt P28288), the log2 fold change is -0.064 with alvocidib; 0.1 with Tubastatin A; -0.114 in experiment [1]; -0.019 with defactinib; -0.048 in [2]; 0.028 in the experiment with encorafenib. The log2 fold change is 0.444 (active) in experiment [3], 0.044 with alisertib, -0.013 in experiment [4] and 0.145 in the experiment with gefitinib.

Take ANP32E (UniProt Q9BTT0): the log2 fold change with alvocidib was 0; in the experiment with Tubastatin A, 0.079; in [1], -0.007; with defactinib, -0.018; in [2] it was 0.056; in the experiment with encorafenib it was -0.037. In addition, the log2 fold change in experiment [3] is -0.008; in the experiment with alisertib it was -0.019; in experiment [4], 0.007; in the experiment with gefitinib, -0.061.

Consider ARMC6 (UniProt Q6NXE6), for which the log2 fold change with alvocidib was 0; in the experiment with Tubastatin A it was -0.171; in experiment [1], 0; with defactinib, -0.003; in [2], -0.103; with encorafenib, 0.037. The log2 fold change was 0.234 (active) in experiment [3], 0.005 in the experiment with alisertib, -0.014 in experiment [4] and 0.041 with gefitinib.
